Laboratory results as given in PubChem BioAssay (EPA / NIEHS).
Active and inactive are the calls of the source. How the source made its calls: active means hit-call score of the fitted dose curve at least 0.9, where 1 is the maximum; inactive means score below 0.9.

Assay: BSK_BT_PBMCCytotoxicity: PBMC Cytotoxicity Assessment in the BioMAP Diversity Plus: BT Assay (AID 2284225);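 further: PBMC viability measured by Alamar Blue dye reduction fluorescence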
Details: primary human B cells with PBMC
In short: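 75,000 cells/well; cpd 1 h → SEB + TSST-1 (20 ng/mL final each) → 90 h → Alamar Blue 6 h → fluor. 546/580 nm. DMSO = neg. control/baseline.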

| SMILES | AC50 | outcome |
| --- | --- | --- |
| ClC1=C(Cl)[C@]2(Cl)[C@H]3[C@H]([C@H]4C=C[C@H]3C4)[C@@]1(Cl)C2(Cl)Cl | 30.5 µM (active) |  |
| O=Cc1cccc(Oc2ccccc2)c1 |  | inactive |
| COP(=S)(OC)Oc1cc(Cl)c(Cl)cc1Cl |  | inactive |
| CCNc1nc(NC(C)(C)C)nc(SC)n1 |  | inactive |
| CC(C)CCCCCCOC(=O)c1ccccc1C(=O)OCCCCCCC(C)C |  | inactive |
| CCOC(=O)/C=C(C)/C=C/C[C@@H](C)CCCC(C)C | 23.7 µM (active) |  |
| O=C(O)C(F)(F)C(F)(F)C(F)(F)C(F)(F)C(F)(F)C(F)(F)F |  | inactive |
| COP(=S)(OC)Oc1ccc(S(=O)(=O)N(C)C)cc1 |  | inactive |
| COP(=S)(OC)Oc1c(Cl)cc(C)cc1Cl | 14.5 µM (active) |  |
| OCc1ccco1 |  | inactive |
| CCCCC(CC)CO[N+](=O)[O-] (stereo unspecified) |  | inactive |
| O=S(=O)(c1ccc(Cl)cc1)c1ccc(Cl)cc1 |  | inactive |
| Nc1cccc2ccccc12 |  | inactive |
| Oc1c(I)cc(I)cc1I |  | inactive |
| CC1(C)Cc2cccc(O)c2O1 |  | inactive |
| NC(=S)Nc1ccccc1 |  | inactive |
| Nc1ccc(-c2ccc(N)c(Cl)c2)cc1Cl |  | inactive |
| CCCCCCCCC(=O)NCc1ccc(O)c(OC)c1 |  | inactive |
| C(=NC1CCCCC1)=NC1CCCCC1 | 8.8 µM (active) |  |
| O=C(O)C(F)(F)C(F)(F)C(F)(F)C(F)(F)C(F)(F)C(F)(F)C(F)(F)C(F)(F)C(F)(F)C(F)(F)F |  | inactive |
| O=C(OC1CCCCC1)c1ccccc1C(=O)OC1CCCCC1 | 34.8 µM (active) |  |
